A selection: hits, their analogues and other compounds. The true share with any hit is near 5.4%.
A3G deaminase: APOBEC3G (human) deaminase inhibition | Q9HC16 | recombinant A3G, ssDNA deamination FAM/TAMRA fluorescence | inhibition, % at 20 µM | actives 0.28% (n = 330,000);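 active = inhibition of at least 40% at 20 µM, with no more than 30% in the related APOBEC3A deaminase screen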;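 also: plate controls were DMSO wells with A3G for no effect and wells lacking A3G enzyme for full effect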
Target sequence (Q9HC16 whole entry, looked up): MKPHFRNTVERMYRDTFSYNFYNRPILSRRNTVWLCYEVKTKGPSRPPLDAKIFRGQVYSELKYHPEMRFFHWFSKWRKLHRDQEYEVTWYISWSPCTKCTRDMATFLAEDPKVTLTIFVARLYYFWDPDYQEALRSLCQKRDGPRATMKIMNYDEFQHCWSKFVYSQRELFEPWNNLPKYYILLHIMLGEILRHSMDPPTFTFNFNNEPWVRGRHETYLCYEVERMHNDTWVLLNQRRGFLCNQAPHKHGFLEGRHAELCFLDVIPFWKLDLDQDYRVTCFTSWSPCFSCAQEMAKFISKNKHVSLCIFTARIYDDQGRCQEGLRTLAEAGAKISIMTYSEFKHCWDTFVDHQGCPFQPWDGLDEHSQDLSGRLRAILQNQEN
ALR inh: blocks human ALR sulfhydryl oxidase activity. P55789. purified ALR, DTT oxidation, H2O2 HRP-luminol luminescence. inhibition, % (concentration not given with the values). actives 3.8% (n = 290,000). AID 485317;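 active = mean replicate inhibition above about 79%, with every replicate also reaching it, limit read from the data; inconclusive = only one of the two criteria met; inactive = mean below limit and not every replicate reaching it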
rCAG binder: r(CAG) repeat RNA binding. actives 1.3% (n = 370,000). TO-PRO-1 dye displacement fluorescence. inhibition, % at 3 µM;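 active = inhibition above the plate cutoff, the mean of all test compounds on that plate plus 3 SD, cut at about 35% in these data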;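 also: 0% = DMSO alone and 100% = 100 µM mitoxantrone as full dye displacement; higher means more dye released from RNA so lower well fluorescence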
A3A deaminase: human APOBEC3A DNA deaminase inhibition; recombinant A3A, FAM/TAMRA ssDNA deamination fluorescence; inhibition, % at 20 µM; actives 0.41% (n = 330,000); P31941; AID 493011;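 active = at least 40% inhibition at 20 µM here, with at most 30% in a related deaminase screen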;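 also: plate controls were A3A with DMSO for no effect and wells lacking A3A enzyme for full effect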
Target sequence (P31941 whole entry, looked up): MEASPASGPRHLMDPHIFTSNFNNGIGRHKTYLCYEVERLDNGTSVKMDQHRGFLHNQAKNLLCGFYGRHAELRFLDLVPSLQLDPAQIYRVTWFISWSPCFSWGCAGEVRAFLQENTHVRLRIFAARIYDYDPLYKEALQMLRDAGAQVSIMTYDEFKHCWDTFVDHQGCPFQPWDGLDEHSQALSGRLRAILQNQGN
aDG glyco up: alpha-DG glycosylation activation | Pro5-aDG cells, alpha-DG glycosylation AlphaScreen (IIH6); 0% Pro5, 100% B10-LARGE cell signal | activation, % at 10 µM | actives 0.22% (n = 360,000) | AID 624168;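 active = activation of at least 8% versus controls, or a plate z-score of at least 8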;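 also: Pro5 are CHO cells carrying HIG-tagged alpha-DG that lacks glycosylation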
PHOSPHO1 block: inhibitors of human PHOSPHO1 phosphatase; recombinant PHOSPHO1, absorbance phosphatase assay; inhibition, % at 13.3 µM; actives 1.1% (n = 290,000); in the data active = inhibition above about 60%
* hit, by the source's call; ? = inconclusive; · = no result given.

SMILES	A3G deaminase	ALR inh	rCAG binder	A3A deaminase	aDG glyco up	PHOSPHO1 block
Cc1cc(NC(=O)CSCC(=O)N(c2cccc(Cl)c2)C(C(=O)NC2CCCCC2)c2ccc(O)c(O)c2)no1 (configuration not stated)	-6.6	99.0*	1.8	-0.4	0.0	-4.0
C[C@H]1CN(C(=O)OC(C)(C)C)CCN1c1ccc(N2CC[C@@H](O)C2)c(C#N)c1	·	·	-0.3	·	·	·
O=C1CSC(=NC2CCCCC2)N1	-6.7	97.9*	-0.7	-17.7	-0.1	1.8
CSCCC(=O)N1C(C)CCCC1C(=O)O (configuration not stated)	0.5	-1.1	0.5	0.4	0.1	23.1
CC(C)c1[nH]nc2c1C(c1ccc(Br)cc1)NC2=O (configuration not stated)	·	·	1.5	·	·	·
O=C(COC(=O)c1ccc(O)cc1)NCCC1=CCCCC1	-4.4	-0.4	-0.5	1.6	-0.2	52.7
O=C1NC(c2ccc(Br)cc2)c2c(-c3ccccc3)n[nH]c21 (configuration not stated)	·	·	1.1	·	·	·
COc1ccccc1NS(=O)(=O)c1cccc(C(=O)NN=C2CCCC2)c1	-8.3	2.2	6.8	1.3	-0.3	5.5
CN1CCCN(S(=O)(=O)c2ccc3c(c2)CCC(=O)N3)CC1	·	·	1.8	·	·	·
O=C(CCC1N=C2c3ccccc3N=C(SCc3ccc(Cl)cc3)N2C1=O)NCc1ccco1 (configuration not stated)	-7.1	97.6*	-0.3	-2.3	0.2	20.8
Oc1c(C(c2ccco2)N2CCN(C(c3ccccc3)c3ccccc3)CC2)sc2ncnn12 (configuration not stated)	-14.8	·	14.4	-3.8	-0.2	88.1*
CCC(NC(=O)c1ccc2c(c1)c(C)c(C)n2Cc1ccc(Cl)cc1)c1ccccc1 (configuration not stated)	·	·	12.8	·	·	·
C=CCn1c(SCc2c(Cl)cccc2Cl)nnc1-c1cccc(C)c1	·	·	1.2	·	·	·
CCCCn1c(N)c(N(CCOC)C(=O)c2cc(S(=O)(=O)N3CCOCC3)ccc2Cl)c(=O)[nH]c1=O	·	·	3.0	·	0.0	·
COCCNC(=S)Nc1ccc2nc(N3CCOCC3)cc(C)c2c1	-9.9	84.9*	-2.5	-4.2	0.1	20.3
O=S1(=O)c2ccc(Br)cc2OC[C@@H](Cc2ccccc2)N1Cc1cn(Cc2ccccc2)nn1	·	·	5.9	·	·	·
COc1ccc2c(c1OC)C(=O)N1c3ccccc3N=C(c3ccc([N+](=O)[O-])cc3)CC21 (configuration not stated)	·	96.8*	2.1	·	0.0	-5.8
CCOC(=O)C1CCCN(c2c(NCCCN(CC)c3ccccc3)c(=O)c2=O)C1 (configuration not stated)	-2.1	98.4*	0.4	-2.5	-0.2	17.6
O=C(COc1ccccc1)Nc1cc(S(=O)(=O)N2CCOCC2)ccc1N1CCCC1	-5.6	-8.3	2.9	3.4	-0.1	·
CC(C)(C)NC(=O)COC(=O)c1ccc(NC(=O)CC#N)cc1	-3.6	99.2*	4.0	-0.5	0.0	32.2
COc1cc([C@@H]2CC=C(C(=O)O)[C@H](c3ccccc3)N2S(=O)(=O)c2ccc(C)cc2)cc(OC)c1OC	-7.0	20.2	28.2	5.4	-0.3	·
COc1cccc(NC(=S)NNC(=O)C(C)n2nc(C)c([N+](=O)[O-])c2C)c1 (configuration not stated)	-4.6	83.9*	10.4	-3.4	-0.1	20.3
CCn1cnc2cc(NCc3ccc(Br)cc3)ccc21	-7.9	86.3*	-4.2	-1.8	·	32.6
CCN(CC)S(=O)(=O)c1cccc(-c2nnc(SCC(=O)c3cc(C)n(C)c3C)o2)c1	-2.5	1.0	7.2	-0.6	0.0	79.7*
CCOC(=O)CSc1n[nH]c(NC(=O)c2cccc(C(F)(F)F)c2)n1	-3.7	98.9*	2.1	-0.8	-0.1	23.5
SMILES	A3G deaminase	ALR inh	rCAG binder	A3A deaminase	aDG glyco up	PHOSPHO1 block
CN1c2ccc([N+](=O)[O-])cc2N(C)C1(C)c1ccccc1 (configuration not stated)	7.9	99.2*	-0.1	-3.9	-0.3	34.0
CCn1c(=S)[nH]c2ccccc21	-3.1	31.2	1.4	-5.2	-0.1	71.2*
CCOC(=O)c1sc(N)c(C#N)c1CSc1nnc(C2CCCCC2)n1N	0.6	·	2.3	-0.6	0.0	87.5*
N#C/C(=C\c1ccc(O)c(O)c1)S(=O)(=O)c1ccccc1	7.0	98.9*	12.1	1.5	-0.1	-10.9
Cc1ccc2cc(C3C(C#N)=C(N)Oc4c3ccc3cccnc43)c(=O)[nH]c2c1 (configuration not stated)	-3.6	-103.5	·	7.3	0.1	42.0
CCCCCCCCN1C(=O)[C@H](CC(=O)NCC23CC4CC(CC(C4)C2)C3)C[C@@]2(C(=O)OCC)CCC=C12	·	·	2.2	·	0.4	·
CC(=O)Nc1ccc(NC(=O)CSc2nc(C)nc3sc(C)c(C)c23)cc1	-7.1	-13.8	-0.2	-1.6	0.1	4.0
COC(=O)c1ccc(NC(=S)Nc2ccccn2)cc1	1.5	1.3	7.8	2.7	0.0	-11.9
O=c1cc(CSc2nc3ccccc3c(=O)[nH]2)c2ccc(O)cc2o1	·	·	25.6	·	1.7	60.0*
O=C1N/C(=N/O)S/C1=C\c1ccccc1-n1cccn1	-5.9	93.5*	4.7	-3.0	0.0	26.5
C/C(C=NNC(=O)CSc1nc2ccccc2n1Cc1ccccc1Cl)=C\c1ccccc1	·	·	4.2	·	·	·
O=C(Nc1ccc(O)cc1)c1cccc(Oc2ccc([N+](=O)[O-])cc2)c1	-7.2	98.8*	-1.5	24.7	-0.1	8.0
CC(C)OC(=O)CSc1nnc(-c2cnccn2)n1Cc1ccco1	-4.3	-6.5	-3.2	-1.9	-0.5	11.7
COc1ccccc1OCc1nnc(SCC(=O)NCc2ccco2)n1Cc1ccco1	-0.2	51.7	0.9	10.6	0.2	65.4*
CCCCCCCCN1C(=O)[C@@H](CC(=O)NCc2cccs2)C[C@@]2(C(=O)OC)C1=C[C@H](C(C)C)O[C@@H]2C1CC1	·	·	9.5	·	·	·
COC(=O)[C@@]12CCCCC3=C1N(CCC3)C(=O)[C@H]2CC(=O)NCC1CCCCC1	·	·	-1.8	·	·	·
COc1ccc(-n2c(SCC(=O)N3CCCCC3C)nnc2-c2ccncc2)cc1 (configuration not stated)	·	·	3.3	·	·	·
Fc1ccc(-c2nn3c(C4COc5ccccc5O4)nnc3s2)cc1 (configuration not stated)	38.1	-5.8	-1.5	2.6	-0.1	78.7*
Cc1ccc(-c2c(NC(=O)c3ccc(F)cc3)nc3ncccn23)cc1	·	·	5.4	·	·	·
Cc1[nH]c2ccccc2c1/C=N/NC(N)=S	-3.7	·	0.0	-3.7	0.1	22.0
CNC(=O)c1c(NC(=O)C2=COCCO2)sc2c1CCCC2	-2.7	80.8*	-1.1	-2.6	-0.1	37.0
Cc1c(C(=O)NCc2cccnc2)sc2nc(-c3ccc(F)cc3)cn12	-6.6	-4.2	3.5	-3.5	1.5	22.1
COc1cc2[nH]c3ccccc3c2cc1C	-6.8	81.0*	0.7	-4.1	0.3	17.5
